PubChem BioAssay AID1117319 (Southern Research Institute, 2015)
About 1,500 (0.58%) of roughly 260,000 compounds were called active. Another 5% or so got no clear call; they are omitted. A selection follows. Entries with a potency or affinity are not part of this list. Unmarked numbers belong to inactive results.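 How the source made its calls: active means inhibition above a set limit at one or more doses, reproduced on every date tested; inconclusive means results disagree between test dates, or hit never tested in dose response; inactive means the rest.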

Each compound was assayed against Virion infectivity factor (Human immunodeficiency virus type 1 group M subtype B (isolate BH10)) + Virion infectivity factor (Human immunodeficiency virus type 1 group M subtype B (isolate BRU/LAI)) + Virion infectivity factor (Human immunodeficiency virus type 1 group M subtype B (isolate PCV12)) + Virion infectivity factor (Human immunodeficiency virus type 1 group M subtype B (isolate HXB2)) + DNA dC->dU-editing enzyme APOBEC-3G (Homo sapiens) (UniProt P69720+P69721+P69722+P69723+Q9HC16) (assay: HIV-1 Vif–A3G interaction blockers – biochemical, TR-FRET, GST-Vif 1-94, biotin-A3G peptide, dose response retest, primary screen (AID 1117319;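 further: Vif residues 1-94 fused to GST binding biotinylated APOBEC3G peptide 110-148; 0% = full assay without inhibitor and 100% = GST in place of GST-Vif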)). Details: TR-FRET GST-Vif / biotin-A3G peptide binding; stronger effect = higher value.

Row | SMILES | inhibition [%]
1 | C=CC(=O)NC(C)(C)CCN1CCOCC1 | 0.07
2 | CCc1cccc(C)c1NC(=O)CO/N=C(\N)CC(=O)NC1CCCCC1 | -0.04
3 | O=C1C=CC(=Nc2ccc3c(c2)C(=O)c2ccccc2-3)O1 | -2.81
4 | O=[N+]([O-])c1ccccc1C=NNc1ccccc1 | -8.57
5 | COc1ccc(CC(NC(C)=O)C(=O)NC2CCN(S(=O)(=O)c3ccccc3)CC2)c(OC)c1 (stereo not drawn) | 3.28
6 | O=C(COC(=O)C12CC3CC(CC(Br)(C3)C1)C2)N1CCOCC1 | 4.7
7 | Cc1cc(=O)oc2cc(OCC(=O)N3CCCc4ccccc43)ccc12 | -3.74
8 | COCCCNc1nc2nonc2nc1N1CCC(C(C)N2CCOCC2)CC1 (stereo not drawn) | -10.9
9 | O=C(c1cccc(C(=O)N2CCN(c3ncccn3)CC2)c1)N1CCN(c2ncccn2)CC1 | 17.4
10 | CN1CCN(C(=O)c2ccc3nc(-c4ccccc4)c(-c4ccccc4)nc3c2)CC1 | 5.63
11 | O=C(c1ccco1)N1CCN(c2ncccn2)CC1 | 5.99
12 | CCN1CCN(C(=O)c2ccc3nc(-c4ccccc4)c(-c4ccccc4)nc3c2)CC1 | -0.29
13 | O=C(COc1ccccc1)NC(Cc1c[nH]c2ccccc12)C(=O)O (stereo not drawn) | 7.79
14 | c1ccc(-c2noc(CCC3CCCC3)n2)cc1 | -1.6
15 | Cc1c(C(=O)N2CCCCCC2)oc2ccccc12 | 30.7
16 | Cc1cc(C)nc(N/N=C/c2ccc(Cl)cc2)n1 | -3.39
17 | Cc1cc(C)nc(NN=CC2=C(N3CCOCC3)/C(=C/c3ccc(Cl)cc3)CC2)n1 | 17.2
18 | COC(CNC(=O)c1ccc(CS(=O)(=O)c2c(Cl)cccc2Cl)o1)OC | -0.54
19 | CN(C)CCNC(=O)c1ccc(CS(=O)(=O)c2c(Cl)cccc2Cl)o1 | 3.4
20 | CC(=O)c1cccc(NC(=O)N2CCCC2C(=O)NC2CCCCC2)c1 (stereo not drawn) | -4.16
21 | CCOc1ccc2nc(NC(=O)CSc3nc4c(c(=O)n(C)c(=O)n4C)n3C(C)C)sc2c1 | 18.8

Row | SMILES | inhibition [%]
22 | CCC(=O)c1ccc(N2CCN(C(=O)c3cccc(F)c3)CC2)c(F)c1 | -9.86
23 | O=C(c1cccc(C(=O)N2CCN(c3ccccc3F)CC2)c1)N1CCN(c2ccccc2F)CC1 | -8.59
24 | CCOC(=O)C1CCN(CC(O)COCc2ccc(Cl)cc2)CC1 (stereo not drawn) | 8.82
25 | O=S(=O)(/C=C/c1ccccc1)N1CCN(c2cccc(Cl)c2)CC1 | -3.95
26 | COc1ccc(C(=O)Nc2nnc(-c3ccco3)s2)cc1 | -3.84
27 | CS(=O)(=O)c1ccc2nc(NC(=O)c3ccco3)sc2c1 | 8.25
28 | O=C(NC(=S)Nc1nc2ccc(F)cc2s1)c1ccco1 | 9.98
29 | O=C(Nc1nnc(-c2ccco2)s1)C1CC1 | 12.1
30 | O=C(Nc1nc(-c2cccs2)c(-c2ccccc2)s1)c1ccco1 | 2.82
31 | O=C(Nc1nnc(-c2ccco2)s1)C1CCCCC1 | 22.7
32 | O=C(Nc1ccc(F)cc1F)c1cc(-c2ccco2)on1 | 5.56
33 | Cc1ccc(C(=O)Nc2nc(-c3ccco3)c(-c3ccco3)s2)o1 | 23.7
34 | COc1ccc(CNC(=O)N[C@@H](CC(C)C)C(=O)O)cc1OC | -2.37
35 | CCCc1cc(=O)[nH]c(SCC(=O)NCC2COc3ccccc3O2)n1 (stereo not drawn) | -7.96
36 | COc1cnc(-c2ccccn2)[nH]c1=O | 2.61
37 | O=C(Cn1nnc(-c2ccccc2F)n1)NCc1ccco1 | 10.4
38 | COc1ccc(CCNS(=O)(=O)c2ccc(OC)cc2)cc1 | -5.66
39 | Cc1[nH]c2ccc(Br)cc2c(=O)c1CN1CCCCCC1 | -12.9
40 | CC1CCCN(S(=O)(=O)Cc2ccc(Cl)cc2)C1 (stereo not drawn) | 4.49
41 | COc1ccc(COc2ccsc2C(=O)Nc2ccc(Cl)cc2)cc1 | -8.53
42 | [O-][n+]1cccc2cccc(O)c21 | -10.3

Row | SMILES | inhibition [%]
43 | Cc1ccc2cccc(O)c2[n+]1[O-] | 18.8
44 | C/C(=N\NC=O)c1ccncc1 | -3.47
45 | COc1ccc(CC(=O)N(C)C2CCCCC2)cc1S(=O)(=O)N1CCOCC1 | 1.22
46 | COc1ccc2[nH]c(C)cc(=O)c2c1 | -0.89
47 | Cc1ccc2c(C)c(C)c(=O)n(C)c2c1 | -6.81
48 | Cc1cc(=O)n(C)c2ccccc12 | -5.08
49 | COc1ccc2[nH]c3ccccc3c2c1 | 1.16
50 | Cc1ccc2c(c1)c1c(n2C)C(=O)CCC1 | -2
51 | COc1ccc2c(c1)c1ccccc1n2C | 1.57
52 | COc1ccc2c(OC)cc(=O)n(C)c2c1 | 6.19
53 | Cc1ccc(C)c2c1c1ccccc1n2C | -3.59
54 | Cc1c(NC(=O)c2cc(-c3ccccc3)nc3ccccc23)c(=O)n(-c2ccccc2)n1C | -2.43
55 | CC1=C(C(=O)OCc2ccccc2)C(c2ccccc2Br)NC(=O)N1 (stereo not drawn) | -2.14
56 | COc1ccccc1C(O)(c1ccccc1)C(CN1CCOCC1)c1ccccc1 (stereo not drawn) | 3.77
57 | COc1ccc(NC(=O)c2cc(-c3ccccc3)nc3c2c(C)nn3-c2ccccc2)c(OC)c1 | 1.03
58 | COC(=O)Cc1[nH]nc2c1C(C1C=CCCC1)C(C#N)=C(N)O2 (stereo not drawn) | 7.26
59 | COc1ccc(C2/C=C\CN(C(=O)C3CC3)[C@H](Cc3ccccc3)C(=O)N2Cc2ccc(F)cc2)cc1 (stereo partly drawn) | 7.45
60 | CC1CCN(C(=O)CSc2nnc(-c3ccncc3)n2C)CC1 | 8.77
61 | COc1cc(OC)cc(C(=O)NC2CCN(CCCOc3ccccc3)CC2)c1 | -2.34
62 | CCN(CC(=O)Nc1ccc(NC(C)=O)cc1)C(=O)c1ccc2ccccc2c1 | 8.12
63 | Nc1c(C(=O)CSc2nnc(-c3ccccc3F)o2)c(=O)[nH]c(=O)n1C1CC1 | -9.99
